Screens as filed in PubChem.
EBNA-1 inh – blocks EBNA-1 binding to DNA; EBNA-1 DNA binding, fluorescence polarization; inhibition, % at 14.8 µM; 0.34% of 300,000 active; in the data active = inhibition above about 28%
PAFAH2 FP inh – inhibitors of human PAFAH2 | recombinant PAFAH2, FP-rhodamine activity probe, fluorescence polarization | Q99487 | 0.99% of 340,000 active | AID 492956 | inhibition, % at 3.39 µM;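 active = inhibition above the mean over all tested compounds plus 3 SD, cut at about 30% in these data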;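 note: inhibitors block probe labeling of enzyme so polarization drops; 0% = enzyme with DMSO and 100% = wells lacking PAFAH2 protein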
pPAFAH FP inh – pPAFAH (human) enzyme inhibition. recombinant pPAFAH, FP-rhodamine probe fluorescence polarization. inhibition, % at 3.39 µM. 1.5% of 330,000 active. AID 463082;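 active = inhibition above the mean inhibition across the screen plus 3 SD, cut at about 25% in these data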;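 note: inhibitors block binding of the rhodamine activity-based probe so polarization drops; 0% = enzyme with DMSO and 100% = wells lacking pPAFAH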
PAFAH1B2 FP inh – inhibitors of human PAFAH1B2 | P68402 | recombinant PAFAH1B2, FP-rhodamine activity probe, fluorescence polarization | inhibition, % at 3.39 µM | 1.2% of 340,000 active | AID 492953;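 active = inhibition above the mean of all tested compounds plus 3 SD, cut at about 24% in these data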;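 note: 0% = enzyme with DMSO and 100% = wells lacking PAFAH1B2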
ZTA DNA inh – counter-screen for EBNA-1 inhibitors: inhibitors of Epstein-Barr virus ZTA. P03206. AID 2234. inhibition, % at 11 µM. 0.15% of 320,000 active. ZTA-DNA binding, fluorescence polarization; in the data active = inhibition above about 33%
Target sequence (P03206 whole entry, looked up): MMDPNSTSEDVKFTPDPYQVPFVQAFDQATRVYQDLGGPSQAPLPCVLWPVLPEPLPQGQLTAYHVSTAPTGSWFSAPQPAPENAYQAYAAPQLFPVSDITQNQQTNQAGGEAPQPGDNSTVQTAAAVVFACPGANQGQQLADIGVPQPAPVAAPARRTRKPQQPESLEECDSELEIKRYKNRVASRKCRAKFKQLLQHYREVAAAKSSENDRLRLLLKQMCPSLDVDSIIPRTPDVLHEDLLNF
PAFAH1B3 FP inh – inhibitors of human PAFAH1B3 | inhibition, % at 3.39 µM | Q15102 | AID 492972 | recombinant PAFAH1B3, FP-rhodamine probe, fluorescence polarization | 0.28% of 340,000 active;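 active = inhibition above the screen-wide average of all tested compounds plus 3 SD, cut at about 25% in these data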;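 note: 0% = enzyme with DMSO only and 100% = wells lacking PAFAH1B3 protein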
Target sequence (Q15102 whole entry, looked up): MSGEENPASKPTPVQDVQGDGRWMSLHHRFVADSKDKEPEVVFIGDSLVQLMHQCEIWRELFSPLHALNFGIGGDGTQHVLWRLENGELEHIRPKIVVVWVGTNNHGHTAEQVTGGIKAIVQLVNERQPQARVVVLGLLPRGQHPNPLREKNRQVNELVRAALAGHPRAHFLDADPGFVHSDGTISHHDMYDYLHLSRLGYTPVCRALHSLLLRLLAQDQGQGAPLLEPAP
PAFAH2 FP conf – PAFAH2 (human) inhibition, confirmed; 65% of 2,300 active; inhibition, % at 3.39 µM; shares compounds with PAFAH2 FP inh; AID 493030; recombinant PAFAH2, FP-rhodamine activity probe, fluorescence polarization;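 active = mean inhibition over three repeats above a set limit taken from the earlier primary screen, cut at about 30% in these data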;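 note: inhibitor blocks binding of rhodamine activity probe so polarization falls; 0% = enzyme with DMSO and 100% = wells lacking PAFAH2 protein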
* = called active by the depositor; . = not tested or not shown. In the library only some 2.9% were active in any assay of this set; here they are far more common.

SMILES	EBNA-1 inh	PAFAH2 FP inh	pPAFAH FP inh	PAFAH1B2 FP inh	ZTA DNA inh	PAFAH1B3 FP inh	PAFAH2 FP conf
Cc1sc2nc(-c3cccs3)oc(=O)c2c1C	-14	63*	-3	-3	-5	-2	67*
NS(=O)(=O)c1cccc(NC(=O)CSc2nnc3n2CCCCC3)c1	.	-1	0	-1	.	4	.
COc1ccc(C/C(N)=N/OC(=O)c2ccc(Cl)cc2)cc1	4	51*	5	5	2	5	39*
O=C(COC(=O)C1CC1)NC(=O)c1ccccc1	.	32*	0	11	20	2	13
O=C(CNC(=O)c1ccc2ccccc2c1)NCc1ccccc1F	5	-1	2	3	11	12	.
OCCC1CN(CC2CCCCC2)CCN1CC1CCCCC1 (centres undefined)	-4	2	0	1	-12	2	.
CCOc1ccc(NC(=O)CCC(=O)O)cc1	0	-6	-2	2	5	7	.
Cc1ccc(S(=O)(=O)Nc2c(O)c3ccccc3oc2=O)cc1C	-5	43*	3	11	-2	4	25
CCOc1cc(NCc2ccccc2)c2ncn(C(C)C)c2c1	.	13	22	12	.	1	.
O=C(NCc1ccccc1)C(=O)NCC1OCCCN1S(=O)(=O)c1cccs1 (centres undefined)	-10	2	9	15	-15	-5	.
O=C(CSc1nnc(-c2ccco2)o1)c1ccccc1	4	11	9	4	-2	-4	.
COc1ccc(C(=O)ON=C2CCN(C)CC2)cc1	2	75*	3	5	10	1	63*
CN1/C(=C\C(=O)C(F)F)C(C)(C)c2ccccc21	-18	8	-3	5	-6	11	.
O=C(COC(=O)c1c2c(nc3ccccc13)/C(=C/c1ccco1)CC2)NC1CCCC1	.	36*	.	4	.	18	7
O=C(COC(=O)/C=C/c1cccc(C(F)(F)F)c1)NC(=O)NC1CCCC1	.	-3	.	-2	.	4	.
Cc1ccn(C(=O)c2ccc(NC(=O)CC(C)C)cc2)n1	-8	62*	-1	-1	-19	2	56*
CSCC[C@H](NC(=O)OC(C)(C)C)C(=O)N1CCC(C(=O)N[C@@H](C)C(=O)NCc2ccc(F)cc2)CC1	2	8	5	2	-12	8	.
CN(CC(=O)Nc1ccc(F)cc1)C(=O)CN1C(=O)NC2(CCCC2)C1=O	.	1	.	-3	.	-5	.
COC(=O)CSC1=C(C#N)C(c2ccc3c(c2)OCO3)C2=C(CCCC2=O)N1 (centres undefined)	4	5	7	-5	-7	-4	.
N#Cc1ccccc1NC(=O)COC(=O)c1ccc(F)cc1F	-3	46*	16	1	-1	11	17
Cc1cc(OC(C)C(=O)NCCc2c[nH]c3ccccc23)c2c(C)cc(=O)oc2c1 (centres undefined)	8	-2	4	22	4	1	.
CC1CCCCN1C(=O)/C(=C\c1ccccc1)c1ccccc1 (centres undefined)	-1	38*	-4	8	-2	5	9
Cc1ccc(NC(=O)COC(=O)/C=C/c2ccc(Br)o2)cc1S(=O)(=O)N(C)C	-2	64*	2	-3	2	-1	59*
O=C(CCCn1cncn1)N1CCCC(N2CCN(c3ccc(F)cc3)CC2)C1 (centres undefined)	6	5	2	4	-2	4	.
Cc1cc2c(sc3c(C)ccc(C)c32)c(C)n1	-10	7	-1	5	-12	7	.
SMILES	EBNA-1 inh	PAFAH2 FP inh	pPAFAH FP inh	PAFAH1B2 FP inh	ZTA DNA inh	PAFAH1B3 FP inh	PAFAH2 FP conf
Cc1nc(S(=O)(=O)c2ccc(Cl)cc2)c(N(C)C)o1	-1	-4	1	6	-17	5	.
CN1C(=O)c2ccc(NC(=S)NC(=O)C(C)(C)C)cc2C1=O	-2	-8	1	0	-21	5	.
COc1ccc(/C=C/C(=O)OCC(=O)NC2CCCC2)c(OC)c1	.	86*	23	3	-8	4	85*
CC(=O)Nc1ccc(OCC(=O)NC(C)c2ccc(F)cc2)cc1 (centres undefined)	4	-1	2	6	7	8	.
O=C(COC(=O)c1n[nH]c2ccccc12)Nc1ccc(Cl)cc1[N+](=O)[O-]	-2	73*	-8	9	-7	1	64*
CCOc1ccccc1OCC(=O)Nc1ccc(N2CCCCC2)cc1	0	-3	5	1	-17	2	.
N/C(=N\OC(=O)c1ccc(F)cc1)c1ccccc1	0	5	2	4	4	6	.
CCN(c1ccccc1)S(=O)(=O)c1cc(NC(=O)COC(=O)C2CC2)ccc1Cl	-13	69*	15	3	1	0	59*
Cc1cccc(NC(=O)COC(=O)c2cccs2)c1C	-9	68*	4	6	-10	-1	56*
O=C(C1CC(Cl)CN1S(=O)(=O)c1ccc(Cl)cc1)N1CCOCC1 (centres undefined)	-4	12	3	7	-15	-3	.
O=C(COC(=O)/C=C/c1ccccc1)NC1CCCCC1	.	76*	9	3	9	3	83*
CCc1ccc(NC(=O)c2noc3c2CCC3)cc1	-12	31*	12	8	6	4	10
COc1ccc(CCNC(=O)c2cccc(S(=O)(=O)N3CCc4ccccc4C3)c2)cc1	.	-5	5	14	2	-5	.
Cc1nc(NC(=O)COC(=O)/C=C/c2ccco2)c(Cl)cc1Cl	.	35*	13	0	5	3	18
CCC(=O)Nc1ccc(C(=O)OCC(=O)c2cccs2)cc1	13	34*	-4	1	-9	0	32*
COc1ccc(C2=CCN3CCCCC3C2)c(-c2ccc(OC)c(OC)c2)c1 (centres undefined)	.	-3	10	4	.	-5	.
CCOc1cc(N2CCOCC2)c(OCC)cc1NC(=O)C1CC(=O)N(c2ccc(C)cc2)C1 (centres undefined)	.	8	3	5	1	5	.
CCCCCCCCCCC[C@@H](C[C@@H]1OC(=O)[C@H]1CCCCCC)OC(=O)[C@H](CC(C)C)NC=O	0	80*	93*	10	17	3	79*
Cc1cc(NC(=O)COC(=O)c2ccc(C)c(C)c2)no1	.	52*	4	-1	.	4	34*
Cc1ccc(NC(=O)Cc2nc(COC(=O)Cc3cccc(C(F)(F)F)c3)cs2)cc1	.	47*	.	10	.	-2	1
